For nine sequences, binding signal results are on record in publication PMC7862700, “An all-to-all approach to the identification of sequence-specific readers for epigenetic DNA modifications on cytosine”.

Common to all, as to assay: DAPPL (digital affinity profiling via proximity ligation, sequencing); 10 mM Tris-HCl pH 7.5, 50 mM NaCl, 1 mM DTT, 4% glycerol, room temperature, 30 min; GST-TFs on glutathione beads, 16-mer random dsDNA library, 0.1% formaldehyde crosslink after washing; high values mean tight binding
Common to all, as to details: protein: recombinant; tags: N-terminal GST; dsDNA, one strand shown

One test addresses T1, ERF (Homo sapiens, UniProt P50548 1-548).
T1 sequence: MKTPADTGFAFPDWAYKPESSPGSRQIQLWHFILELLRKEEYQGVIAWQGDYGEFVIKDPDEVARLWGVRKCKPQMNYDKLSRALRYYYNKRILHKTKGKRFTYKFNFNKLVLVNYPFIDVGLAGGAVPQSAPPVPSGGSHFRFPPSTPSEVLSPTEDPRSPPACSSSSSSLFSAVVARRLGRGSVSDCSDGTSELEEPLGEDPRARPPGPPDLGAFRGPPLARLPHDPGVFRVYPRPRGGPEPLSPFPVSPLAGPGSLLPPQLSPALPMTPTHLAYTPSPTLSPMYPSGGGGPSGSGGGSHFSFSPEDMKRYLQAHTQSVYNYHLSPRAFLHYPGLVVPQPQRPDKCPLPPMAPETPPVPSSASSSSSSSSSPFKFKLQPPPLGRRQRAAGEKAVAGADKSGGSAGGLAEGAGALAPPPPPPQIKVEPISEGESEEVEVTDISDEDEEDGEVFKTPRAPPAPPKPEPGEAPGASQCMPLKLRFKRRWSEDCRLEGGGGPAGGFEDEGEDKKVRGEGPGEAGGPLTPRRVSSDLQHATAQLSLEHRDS
The procedure, abridged: (§1)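 Pools of DNA-barcoded human transcription factors, expressed in yeast as GST fusions on glutathione beads and combined with a tag-only sample, were incubated with 200 nmole of a 16-mer random double-stranded DNA library. Incubation took 30 min at room temperature in Tris/NaCl/DTT/glycerol buffer and was followed by washing, 0.1% formaldehyde crosslinking, proximity ligation (BsaI/T4 ligase, 1 h, 37 °C), PCR amplification and sequencing on an Illumina NextSeq500. Binding signal is the ratio of a hexamer's read frequency for a factor to its frequency for the tag-only sample.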

The target in another test is T2, ETV3L (Homo sapiens, UniProt Q6ZN32 1-361).
T2 sequence: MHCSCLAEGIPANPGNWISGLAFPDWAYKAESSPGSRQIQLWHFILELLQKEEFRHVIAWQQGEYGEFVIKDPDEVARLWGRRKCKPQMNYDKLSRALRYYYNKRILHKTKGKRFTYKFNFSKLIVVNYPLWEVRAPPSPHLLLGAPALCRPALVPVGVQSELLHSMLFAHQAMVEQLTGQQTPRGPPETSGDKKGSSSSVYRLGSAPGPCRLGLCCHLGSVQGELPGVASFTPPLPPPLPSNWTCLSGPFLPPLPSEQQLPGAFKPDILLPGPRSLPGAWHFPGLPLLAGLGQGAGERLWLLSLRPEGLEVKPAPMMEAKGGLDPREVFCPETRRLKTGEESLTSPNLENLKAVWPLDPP
The procedure, abridged: as §1

In another test the target is T3, ETS2 (Homo sapiens, UniProt P15036 1-469).
T3 sequence: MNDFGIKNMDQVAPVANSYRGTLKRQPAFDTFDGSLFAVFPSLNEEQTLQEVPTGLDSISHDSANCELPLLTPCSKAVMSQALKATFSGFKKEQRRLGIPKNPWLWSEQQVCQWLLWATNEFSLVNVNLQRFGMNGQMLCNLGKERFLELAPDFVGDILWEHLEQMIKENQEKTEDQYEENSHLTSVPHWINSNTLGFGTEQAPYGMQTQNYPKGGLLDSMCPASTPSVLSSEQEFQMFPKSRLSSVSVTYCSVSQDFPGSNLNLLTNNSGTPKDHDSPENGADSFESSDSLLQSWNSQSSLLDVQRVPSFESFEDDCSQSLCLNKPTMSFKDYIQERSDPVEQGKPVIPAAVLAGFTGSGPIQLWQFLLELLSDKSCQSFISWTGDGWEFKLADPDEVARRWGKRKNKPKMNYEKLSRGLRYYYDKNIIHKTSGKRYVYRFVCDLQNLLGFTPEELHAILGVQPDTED
In outline:
as §1

Another test has as its target T4, SPDEF (Homo sapiens, UniProt O95238 1-335).
T4 sequence: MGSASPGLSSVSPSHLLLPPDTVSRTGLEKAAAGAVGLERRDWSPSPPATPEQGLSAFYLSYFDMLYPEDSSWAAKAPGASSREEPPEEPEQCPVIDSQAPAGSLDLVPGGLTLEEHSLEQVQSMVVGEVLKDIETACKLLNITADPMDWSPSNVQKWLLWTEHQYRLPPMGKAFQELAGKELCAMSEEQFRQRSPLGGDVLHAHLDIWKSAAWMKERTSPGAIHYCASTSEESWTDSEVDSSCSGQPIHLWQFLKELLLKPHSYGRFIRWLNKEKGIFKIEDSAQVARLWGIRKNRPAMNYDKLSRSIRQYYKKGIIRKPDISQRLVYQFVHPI
In outline: as §1

The target in the next test is T5, ETV7 (Homo sapiens, UniProt Q9Y603 1-341).
T5 sequence: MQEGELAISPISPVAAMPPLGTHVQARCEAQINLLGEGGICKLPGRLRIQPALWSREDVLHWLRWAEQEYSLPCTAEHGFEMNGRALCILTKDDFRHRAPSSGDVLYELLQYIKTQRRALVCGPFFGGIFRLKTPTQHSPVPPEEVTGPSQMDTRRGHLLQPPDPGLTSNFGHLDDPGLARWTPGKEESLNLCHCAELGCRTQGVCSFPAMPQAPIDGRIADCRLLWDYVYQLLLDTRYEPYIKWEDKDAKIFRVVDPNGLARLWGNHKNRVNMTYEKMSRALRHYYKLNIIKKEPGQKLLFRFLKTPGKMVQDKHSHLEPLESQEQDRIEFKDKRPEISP
The procedure, abridged: as §1

The next test addresses T6, ELF5 (Homo sapiens, UniProt Q9UKW6-2 1-255).
T6 sequence: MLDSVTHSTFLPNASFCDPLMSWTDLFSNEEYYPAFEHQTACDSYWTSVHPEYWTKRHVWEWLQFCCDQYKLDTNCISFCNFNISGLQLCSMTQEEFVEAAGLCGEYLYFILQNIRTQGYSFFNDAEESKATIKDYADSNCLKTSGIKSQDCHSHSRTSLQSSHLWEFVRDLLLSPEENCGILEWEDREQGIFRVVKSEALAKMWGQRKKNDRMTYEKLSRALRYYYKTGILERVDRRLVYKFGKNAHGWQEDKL
In outline:
as §1

For another test, the target named is T7, ETV3 (Homo sapiens, UniProt P41162-2 1-143).
T7 sequence: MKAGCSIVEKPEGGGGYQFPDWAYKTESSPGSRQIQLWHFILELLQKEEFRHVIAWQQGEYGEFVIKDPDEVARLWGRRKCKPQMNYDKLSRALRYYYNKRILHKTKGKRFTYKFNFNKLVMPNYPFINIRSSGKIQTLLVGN
In outline:
as §1

A further test deals with ETV6 (Homo sapiens, UniProt P41212 1-452). In outline:
as §1

Chain of ETV6 (P41212 whole entry): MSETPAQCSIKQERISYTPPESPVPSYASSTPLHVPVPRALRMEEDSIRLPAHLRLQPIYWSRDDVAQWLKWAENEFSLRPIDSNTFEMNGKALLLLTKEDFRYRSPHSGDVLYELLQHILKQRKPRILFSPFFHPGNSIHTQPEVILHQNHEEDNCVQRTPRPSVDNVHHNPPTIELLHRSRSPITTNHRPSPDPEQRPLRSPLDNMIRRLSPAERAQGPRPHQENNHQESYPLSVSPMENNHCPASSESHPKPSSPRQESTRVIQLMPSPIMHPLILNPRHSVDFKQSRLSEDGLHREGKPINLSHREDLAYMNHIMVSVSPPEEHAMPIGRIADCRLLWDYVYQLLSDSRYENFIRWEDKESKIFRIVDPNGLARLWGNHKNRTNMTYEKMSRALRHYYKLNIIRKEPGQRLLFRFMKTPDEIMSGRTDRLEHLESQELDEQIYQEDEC

As to TGTACC, the binding signal was 1.17 fold enrichment (6-mer frequency, TF over GST control) with ERF; 1.34 fold enrichment (6-mer frequency, TF over GST control) with ETV3L; 1.38 fold enrichment (6-mer frequency, TF over GST control) in the test with ETS2; 1.47 fold enrichment (6-mer frequency, TF over GST control) with SPDEF; 1.26 fold enrichment (6-mer frequency, TF over GST control) in the test with ETV7; 1.27 fold enrichment (6-mer frequency, TF over GST control) with ELF5. Besides, the binding signal in the test with ETV3 is 1.35 fold enrichment (6-mer frequency, TF over GST control); in the test with ETV6, 1.28 fold enrichment (6-mer frequency, TF over GST control).
Consider ACTTGT, for which the binding signal in the test with ERF was 1.28 fold enrichment (6-mer frequency, TF over GST control); with ETV3L, 1.23 fold enrichment (6-mer frequency, TF over GST control); with ETS2 it was 1.36 fold enrichment (6-mer frequency, TF over GST control); with SPDEF, 1.22 fold enrichment (6-mer frequency, TF over GST control); with ETV7 it was 1.2 fold enrichment (6-mer frequency, TF over GST control); with ELF5, 1.28 fold enrichment (6-mer frequency, TF over GST control). Also, the binding signal was 1.36 fold enrichment (6-mer frequency, TF over GST control) with ETV3 and 1.32 fold enrichment (6-mer frequency, TF over GST control) with ETV6.
AACCAT: the binding signal with ERF was 1.07 fold enrichment (6-mer frequency, TF over GST control); with ETV3L, 1.16 fold enrichment (6-mer frequency, TF over GST control); with ETS2 it was 1.12 fold enrichment (6-mer frequency, TF over GST control); with SPDEF it was 1.11 fold enrichment (6-mer frequency, TF over GST control); with ETV7, 1.15 fold enrichment (6-mer frequency, TF over GST control); in the test with ELF5 it was 1.08 fold enrichment (6-mer frequency, TF over GST control). Also, the binding signal in the test with ETV3 is 1.16 fold enrichment (6-mer frequency, TF over GST control); with ETV6 it was 1.13 fold enrichment (6-mer frequency, TF over GST control).
TGTTGA: the binding signal was 1.13 fold enrichment (6-mer frequency, TF over GST control) in the test with ERF; 1.17 fold enrichment (6-mer frequency, TF over GST control) with ETV3L; 1.11 fold enrichment (6-mer frequency, TF over GST control) in the test with ETS2; 1.23 fold enrichment (6-mer frequency, TF over GST control) in the test with SPDEF; 1.18 fold enrichment (6-mer frequency, TF over GST control) with ETV7; 1.08 fold enrichment (6-mer frequency, TF over GST control) with ELF5. Besides, the binding signal in the test with ETV3 is 1.11 fold enrichment (6-mer frequency, TF over GST control); with ETV6, 1.01 fold enrichment (6-mer frequency, TF over GST control).
As for ATCGCT, the binding signal was 1.06 fold enrichment (6-mer frequency, TF over GST control) with ERF; 1.05 fold enrichment (6-mer frequency, TF over GST control) with ETV3L; 1.1 fold enrichment (6-mer frequency, TF over GST control) in the test with ETS2; 1.04 fold enrichment (6-mer frequency, TF over GST control) with SPDEF; 1.03 fold enrichment (6-mer frequency, TF over GST control) in the test with ETV7; 1.05 fold enrichment (6-mer frequency, TF over GST control) with ELF5. Also, the binding signal is 1.05 fold enrichment (6-mer frequency, TF over GST control) in the test with ETV3 and 1.04 fold enrichment (6-mer frequency, TF over GST control) in the test with ETV6.
On to CACTCT, for which the binding signal was 1.37 fold enrichment (6-mer frequency, TF over GST control) with ERF; 1.29 fold enrichment (6-mer frequency, TF over GST control) with ETV3L; 1.27 fold enrichment (6-mer frequency, TF over GST control) with ETS2; 1.14 fold enrichment (6-mer frequency, TF over GST control) in the test with SPDEF; 1.19 fold enrichment (6-mer frequency, TF over GST control) with ETV7; 1.18 fold enrichment (6-mer frequency, TF over GST control) in the test with ELF5. Also, the binding signal with ETV3 was 1.43 fold enrichment (6-mer frequency, TF over GST control); in the test with ETV6 it was 1.23 fold enrichment (6-mer frequency, TF over GST control).
In the case of TTCGCA, the binding signal with ERF is 1.46 fold enrichment (6-mer frequency, TF over GST control); with ETV3L, 1.32 fold enrichment (6-mer frequency, TF over GST control); with ETS2, 1.18 fold enrichment (6-mer frequency, TF over GST control); with SPDEF, 1.31 fold enrichment (6-mer frequency, TF over GST control); in the test with ETV7, 1.26 fold enrichment (6-mer frequency, TF over GST control); with ELF5, 1.27 fold enrichment (6-mer frequency, TF over GST control). The binding signal with ETV3 is 1.34 fold enrichment (6-mer frequency, TF over GST control); with ETV6, 1.22 fold enrichment (6-mer frequency, TF over GST control).
With TCCCGT, the binding signal with ERF was 1.4 fold enrichment (6-mer frequency, TF over GST control); with ETV3L, 1.29 fold enrichment (6-mer frequency, TF over GST control); with ETS2 it was 1.34 fold enrichment (6-mer frequency, TF over GST control); with SPDEF it was 1.44 fold enrichment (6-mer frequency, TF over GST control); with ETV7, 1.32 fold enrichment (6-mer frequency, TF over GST control); in the test with ELF5, 1.6 fold enrichment (6-mer frequency, TF over GST control). Further, the binding signal is 1.27 fold enrichment (6-mer frequency, TF over GST control) with ETV3 and 1.3 fold enrichment (6-mer frequency, TF over GST control) in the test with ETV6.
With CTGTCA, the binding signal with ERF is 1.17 fold enrichment (6-mer frequency, TF over GST control); with ETV3L, 1.22 fold enrichment (6-mer frequency, TF over GST control); with ETS2 it was 1.14 fold enrichment (6-mer frequency, TF over GST control); with SPDEF it was 1.06 fold enrichment (6-mer frequency, TF over GST control); with ETV7, 1.12 fold enrichment (6-mer frequency, TF over GST control); with ELF5, 1.14 fold enrichment (6-mer frequency, TF over GST control). Also, the binding signal was 1.09 fold enrichment (6-mer frequency, TF over GST control) in the test with ETV3 and 1.1 fold enrichment (6-mer frequency, TF over GST control) in the test with ETV6.
